# Reference: PubChem BioAssay (NCATS)
# Unmarked numbers belong to inactive results. Results filed as inconclusive are left out. A call without a number means that no potency is given here. Calls of active or inactive are those of the source. Unless noted, calls follow the shape of the dose curve; as a rule, active = well fitted curve in the direction sought with a large enough effect; inconclusive = small, poorly fitted or top-dose-only effect, or another doubt; inactive = no such curve, though single readings can be large; an effect the other way counts as inactive or inconclusive.
# Legend:
# [1] = biological target: Guanine nucleotide-binding protein G(i) subunit alpha-1 (Homo sapiens) (UniProt P63096); test: qHTS Assay for Inhibitors of RGS12 GoLoco Motif Activity (Green Fluorophore) (AID 879);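 also: negative values mean loss of peptide binding seen as reduced polarization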
# Chain of Guanine nucleotide-binding protein G(i) subunit alpha-1 (Homo sapiens) (P63096 whole entry, looked up): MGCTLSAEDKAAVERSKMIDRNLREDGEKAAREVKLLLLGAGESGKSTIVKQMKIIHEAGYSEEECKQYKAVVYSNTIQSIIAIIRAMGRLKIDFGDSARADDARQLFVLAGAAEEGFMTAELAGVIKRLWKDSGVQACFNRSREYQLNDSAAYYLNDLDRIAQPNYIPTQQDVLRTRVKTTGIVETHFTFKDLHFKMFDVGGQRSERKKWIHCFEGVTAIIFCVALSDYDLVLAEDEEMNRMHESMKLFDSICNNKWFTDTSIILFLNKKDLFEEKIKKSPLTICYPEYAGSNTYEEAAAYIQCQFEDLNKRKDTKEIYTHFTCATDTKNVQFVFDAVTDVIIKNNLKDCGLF
# Procedure, shortened: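 Fluorescence polarization assay: 50 nM Gαi1 with 10 nM FITC-labeled RGS12 GoLoco peptide in 10 mM Tris pH 7.5, 150 mM NaCl, 0.1 mM GDP, 0.05% NP40, 10 min at room temperature with compound.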
# [2] = qHTS for differential inhibitors of proliferation of Plasmodium falciparum line Dd2 (AID 1882); settings: Potency: Plasmodium falciparum Dd2 proliferation inhibition; also: nearly all actives have a fitted effect of over 65% in size
# Procedure, shortened: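 SYBR Green I DNA fluorescence read-out, ex 485/em 535 nm. Signals were normalized to 0.29 uM artemisinin and DMSO wells, then corrected using vehicle-only plates flanking each stack. Parasite growth ran 72 h in erythrocytes before lysis.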
# [3] = qHTS for differential inhibitors of proliferation of Plasmodium falciparum line W2 (AID 1883); settings: Potency: Plasmodium falciparum W2 proliferation inhibition;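 also: potency is read from the fitted curve at half-maximal effect; parasites grown with compound for 72 h before lysis and staining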
# [4] = qHTS Assay for Modulators of Human Peripheral Myelin Protein 22 (PMP22) Expression/Activity (AID 1967; active = well fitted curve in the direction sought with a large enough effect in the signal ratio; the % refers to the signal ratio)
# Procedure, shortened: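 Readout is the corrected green/red luminescence ratio after 24 h compound exposure, normalised to untreated cells (0%). Engineered MSC80 mouse Schwann cells express green luciferase from the mouse Pmp22 promoter and red luciferase from EF-alpha as internal control.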
# [5] = biological target: RecQ-like DNA helicase BLM (Homo sapiens) (UniProt P54132); test: qHTS Validation Assay for Inhibitors of Bloom's syndrome helicase (BLM) (AID 2364); also: potency is read from the fitted curve at half-maximal effect
# Procedure, shortened: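 BLM 50 nM in 25 mM Tris-HCl pH 8.0, 5 mM NaCl, 2 mM MgCl2, 1 mM DTT, 0.01% Tween-20, 2.5 ug/ml poly(dI-dC); 15 min cpd preinc, RT. Start: 200 nM forked DNA + 2 mM ATP (final). TAMRA read, 2 reads 2 h apart.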
# [6] = Validation screen for small molecules that induce DNA re-replication in MCF 10A normal breast cells (AID 463097); also: potency is read from the fitted curve at half-maximal effect; nearly all actives have a fitted effect of over 60% in size
# Procedure, shortened: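 Read-out is Hoechst total nuclear intensity by fluorescence scanning imager, flagging increased high-DNA-content nuclei. Compounds were incubated with MCF 10A cells for 48 hr (37 C, 5% CO2) before 40 min staining.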
# [7] = biological target: M-phase phosphoprotein 8 (Homo sapiens) (UniProt Q99549); test: qHTS Validation Assay for Inhibitors for MPP8 Chromodomain Interactions with Methylated Histone Tails (AID 488949); also: potency is read from the fitted curve at half-maximal effect; nearly all actives have a fitted effect of over 55% in size
# Procedure, shortened: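 AlphaScreen proximity signal from streptavidin donor and Ni-chelate acceptor beads (10 ug/mL each) reported binding of MPP8 to trimethyl-K9 H3(1-18) peptide, both at 50 nM. The complex formed 30 min before a 30 min compound exposure at room temperature, in PBS pH 7.4.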
# [8] = biological target: Transient receptor potential cation channel subfamily V member 1 (Homo sapiens) (UniProt Q8NER1); test: HTS Assay for Compounds that Act as Enhancers of the Vanilloid Receptor 1 (AID 488979)
# Chain of Transient receptor potential cation channel subfamily V member 1 (Homo sapiens) (Q8NER1 whole entry, looked up): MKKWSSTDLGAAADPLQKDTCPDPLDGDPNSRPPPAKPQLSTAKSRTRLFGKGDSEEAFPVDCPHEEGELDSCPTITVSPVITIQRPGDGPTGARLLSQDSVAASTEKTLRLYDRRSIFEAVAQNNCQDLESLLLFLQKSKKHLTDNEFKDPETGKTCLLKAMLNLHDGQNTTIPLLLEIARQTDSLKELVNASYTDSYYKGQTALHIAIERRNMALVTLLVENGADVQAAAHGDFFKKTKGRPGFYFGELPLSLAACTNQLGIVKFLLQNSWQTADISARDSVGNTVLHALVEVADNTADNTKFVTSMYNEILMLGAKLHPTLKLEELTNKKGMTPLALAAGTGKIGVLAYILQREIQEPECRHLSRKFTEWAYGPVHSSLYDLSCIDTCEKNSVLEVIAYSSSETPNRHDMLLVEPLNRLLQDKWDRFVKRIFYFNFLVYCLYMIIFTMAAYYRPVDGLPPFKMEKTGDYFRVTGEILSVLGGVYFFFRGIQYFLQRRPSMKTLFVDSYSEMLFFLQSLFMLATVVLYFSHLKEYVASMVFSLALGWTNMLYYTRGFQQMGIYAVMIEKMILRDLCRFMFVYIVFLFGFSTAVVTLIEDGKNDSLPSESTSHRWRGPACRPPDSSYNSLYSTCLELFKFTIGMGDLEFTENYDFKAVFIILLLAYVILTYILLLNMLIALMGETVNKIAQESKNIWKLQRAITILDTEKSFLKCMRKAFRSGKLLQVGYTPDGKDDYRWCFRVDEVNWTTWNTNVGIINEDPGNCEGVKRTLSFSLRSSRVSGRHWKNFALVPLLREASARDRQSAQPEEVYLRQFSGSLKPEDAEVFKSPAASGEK
# Procedure, shortened: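 TRPV1-expressing cells loaded with Fluo-8 calcium dye; compounds added and calcium influx read kinetically for 3 min (agonist phase), then capsaicin at EC20 added and read 2 min more for enhancement. Fluorescence ex 480/em 520 nm.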
# [9] = biological target: Thyrotropin receptor (Homo sapiens) (UniProt P16473); test: qHTS Assay for Antagonists of the Thyroid Stimulating Hormone Receptor (AID 488980)
# Chain of Thyrotropin receptor (Homo sapiens) (P16473 whole entry, looked up): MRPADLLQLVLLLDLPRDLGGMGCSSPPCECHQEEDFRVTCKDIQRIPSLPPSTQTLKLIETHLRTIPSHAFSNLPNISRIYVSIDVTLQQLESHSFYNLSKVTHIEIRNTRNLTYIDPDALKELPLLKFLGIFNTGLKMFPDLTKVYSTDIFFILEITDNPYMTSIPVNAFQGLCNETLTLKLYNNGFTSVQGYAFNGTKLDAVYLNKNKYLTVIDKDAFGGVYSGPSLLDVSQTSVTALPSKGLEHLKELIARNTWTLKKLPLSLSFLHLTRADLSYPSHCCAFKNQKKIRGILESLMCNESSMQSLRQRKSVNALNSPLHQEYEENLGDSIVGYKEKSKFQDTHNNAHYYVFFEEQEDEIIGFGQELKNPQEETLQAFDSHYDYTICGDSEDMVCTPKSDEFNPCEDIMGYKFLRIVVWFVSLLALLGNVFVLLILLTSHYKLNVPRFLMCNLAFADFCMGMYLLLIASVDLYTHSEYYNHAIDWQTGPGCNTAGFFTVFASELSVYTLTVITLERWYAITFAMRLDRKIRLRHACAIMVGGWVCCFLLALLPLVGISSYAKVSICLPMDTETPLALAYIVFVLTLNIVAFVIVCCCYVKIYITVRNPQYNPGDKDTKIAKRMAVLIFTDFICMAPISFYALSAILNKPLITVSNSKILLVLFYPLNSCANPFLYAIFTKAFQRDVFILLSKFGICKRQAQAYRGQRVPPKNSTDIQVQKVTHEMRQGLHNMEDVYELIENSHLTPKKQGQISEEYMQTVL
# Procedure, shortened: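 Inhibition of cAMP raised by EC80 TSH (4 nM final) was read by HTRF, with lysate cAMP competing against cAMP-d2 for cryptate antibody after 30 min at room temperature. The cells were transfected HEK293 held in phosphodiesterase inhibitor RO 20-1724 at 70 uM.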
# [10] = biological target: Thyrotropin-releasing hormone receptor (Homo sapiens) (UniProt P34981); test: qHTS for Small Molecule Agonists and Allosteric Enhancers of Human TRH Receptor: Validation Screen for Agonists (AID 493127;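 active = calcium activation more than 3 SD above the typical response in the agonist read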;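 also: intracellular calcium rise by fluo-8 fluorescence before TRH EC20 addition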); settings: TRH receptor agonist cell assay; at 2 µM; stronger effect = higher value
# Chain of Thyrotropin-releasing hormone receptor (Homo sapiens) (P34981 whole entry, looked up): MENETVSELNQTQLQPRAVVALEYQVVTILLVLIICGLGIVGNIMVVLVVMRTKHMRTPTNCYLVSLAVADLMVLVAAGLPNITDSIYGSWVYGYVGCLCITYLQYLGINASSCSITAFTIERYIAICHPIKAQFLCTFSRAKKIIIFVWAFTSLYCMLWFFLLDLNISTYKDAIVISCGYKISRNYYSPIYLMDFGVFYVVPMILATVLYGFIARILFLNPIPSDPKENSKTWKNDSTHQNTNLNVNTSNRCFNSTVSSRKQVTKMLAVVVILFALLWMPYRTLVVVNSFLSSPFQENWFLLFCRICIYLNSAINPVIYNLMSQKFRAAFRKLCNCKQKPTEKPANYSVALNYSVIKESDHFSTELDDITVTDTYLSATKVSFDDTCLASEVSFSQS
# Procedure, shortened: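 TRHR-expressing cells were plated overnight in serum-containing medium, then loaded with fluo-8 calcium dye at room temperature for 30 min–1.5 h. After a 10 s baseline, compound was pin-transferred and calcium fluorescence (ex 480/em 530) read kinetically for agonist response.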
# [11] = biological target: Galactokinase (Homo sapiens) (UniProt P51570); test: qHTS Validation Assay for Inhibitors of Human Galactokinase (GALK) (AID 493189)
# Chain of Galactokinase (Homo sapiens) (P51570 whole entry, looked up): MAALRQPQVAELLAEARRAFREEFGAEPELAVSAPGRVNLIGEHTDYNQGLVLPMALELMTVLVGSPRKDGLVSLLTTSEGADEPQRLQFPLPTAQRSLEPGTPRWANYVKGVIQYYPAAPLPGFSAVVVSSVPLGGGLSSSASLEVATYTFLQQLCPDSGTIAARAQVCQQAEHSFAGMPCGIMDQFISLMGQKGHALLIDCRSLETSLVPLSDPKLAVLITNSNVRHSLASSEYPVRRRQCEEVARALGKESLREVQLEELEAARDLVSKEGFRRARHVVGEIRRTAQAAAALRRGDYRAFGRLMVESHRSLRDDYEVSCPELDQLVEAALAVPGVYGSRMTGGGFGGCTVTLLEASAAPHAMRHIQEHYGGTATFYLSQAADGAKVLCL
# Procedure, shortened: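 Inhibition was measured as remaining ATP, detected by luciferase luminescence after a 1 h room-temperature reaction. Final conditions: 5 nM GALK, 100 uM galactose, 35 uM ATP, pH 8.0 HEPES buffer.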
# [12] = Validation screen for small molecules that induce DNA re-replication in SW480 colon adenocarcinoma cells (AID 504364)
# Procedure, shortened: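 SW480 cells seeded at 250 per well were exposed to compound or DMSO for 48 hr at 37 C, 5% CO2, then stained with Hoechst for 40 min. DNA content per nucleus was imaged (405 nm ex, 500-530 nm em).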
# [13] = biological target: Rap guanine nucleotide exchange factor 4 (Homo sapiens) (UniProt Q8WZA2); test: Confirmatory qHTS for antagonist of cAMP-regulated guanine nucleotide exchange factor 4 (EPAC2) (AID 1645885); also: potency is read from the fitted curve at half-maximal effect; nearly all actives have a fitted effect of over 25% in size
# Chain of Rap guanine nucleotide exchange factor 4 (Homo sapiens) (Q8WZA2 whole entry, looked up): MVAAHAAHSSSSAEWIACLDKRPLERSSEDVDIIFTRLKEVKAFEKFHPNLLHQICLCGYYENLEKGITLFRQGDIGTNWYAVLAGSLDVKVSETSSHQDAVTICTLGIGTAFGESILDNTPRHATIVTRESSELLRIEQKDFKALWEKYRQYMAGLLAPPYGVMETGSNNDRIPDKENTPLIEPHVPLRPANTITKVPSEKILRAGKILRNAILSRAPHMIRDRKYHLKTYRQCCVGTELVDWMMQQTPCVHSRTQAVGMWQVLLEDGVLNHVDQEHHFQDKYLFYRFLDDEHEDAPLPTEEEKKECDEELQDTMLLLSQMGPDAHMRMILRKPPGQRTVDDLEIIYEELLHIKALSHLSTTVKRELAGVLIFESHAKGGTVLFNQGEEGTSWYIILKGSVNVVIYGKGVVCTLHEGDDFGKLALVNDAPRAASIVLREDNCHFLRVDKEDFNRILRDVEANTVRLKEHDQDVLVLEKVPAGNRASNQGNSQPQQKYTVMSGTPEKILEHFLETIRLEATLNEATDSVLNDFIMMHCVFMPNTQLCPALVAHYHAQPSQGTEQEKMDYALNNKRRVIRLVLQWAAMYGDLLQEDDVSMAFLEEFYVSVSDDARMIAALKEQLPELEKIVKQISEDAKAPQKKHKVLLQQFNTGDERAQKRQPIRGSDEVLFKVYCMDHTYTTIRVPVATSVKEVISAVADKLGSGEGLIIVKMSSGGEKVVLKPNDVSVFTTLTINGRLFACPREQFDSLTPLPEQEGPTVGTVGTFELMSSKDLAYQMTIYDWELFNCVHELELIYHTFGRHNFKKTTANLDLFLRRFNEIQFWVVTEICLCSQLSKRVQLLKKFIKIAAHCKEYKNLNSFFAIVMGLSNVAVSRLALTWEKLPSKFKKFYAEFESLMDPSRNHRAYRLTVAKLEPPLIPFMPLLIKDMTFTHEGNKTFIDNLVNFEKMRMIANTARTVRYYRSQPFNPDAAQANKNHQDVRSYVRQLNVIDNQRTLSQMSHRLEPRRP
# [14] = biological target: Rap guanine nucleotide exchange factor 3 (Homo sapiens) (UniProt O95398); test: Confirmatory qHTS for antagonist of cAMP-regulated guanine nucleotide exchange factor 3 (EPAC1) (AID 1645880); also: nearly all actives have a fitted effect of over 55% in size
# Chain of Rap guanine nucleotide exchange factor 3 (Homo sapiens) (O95398 whole entry, looked up): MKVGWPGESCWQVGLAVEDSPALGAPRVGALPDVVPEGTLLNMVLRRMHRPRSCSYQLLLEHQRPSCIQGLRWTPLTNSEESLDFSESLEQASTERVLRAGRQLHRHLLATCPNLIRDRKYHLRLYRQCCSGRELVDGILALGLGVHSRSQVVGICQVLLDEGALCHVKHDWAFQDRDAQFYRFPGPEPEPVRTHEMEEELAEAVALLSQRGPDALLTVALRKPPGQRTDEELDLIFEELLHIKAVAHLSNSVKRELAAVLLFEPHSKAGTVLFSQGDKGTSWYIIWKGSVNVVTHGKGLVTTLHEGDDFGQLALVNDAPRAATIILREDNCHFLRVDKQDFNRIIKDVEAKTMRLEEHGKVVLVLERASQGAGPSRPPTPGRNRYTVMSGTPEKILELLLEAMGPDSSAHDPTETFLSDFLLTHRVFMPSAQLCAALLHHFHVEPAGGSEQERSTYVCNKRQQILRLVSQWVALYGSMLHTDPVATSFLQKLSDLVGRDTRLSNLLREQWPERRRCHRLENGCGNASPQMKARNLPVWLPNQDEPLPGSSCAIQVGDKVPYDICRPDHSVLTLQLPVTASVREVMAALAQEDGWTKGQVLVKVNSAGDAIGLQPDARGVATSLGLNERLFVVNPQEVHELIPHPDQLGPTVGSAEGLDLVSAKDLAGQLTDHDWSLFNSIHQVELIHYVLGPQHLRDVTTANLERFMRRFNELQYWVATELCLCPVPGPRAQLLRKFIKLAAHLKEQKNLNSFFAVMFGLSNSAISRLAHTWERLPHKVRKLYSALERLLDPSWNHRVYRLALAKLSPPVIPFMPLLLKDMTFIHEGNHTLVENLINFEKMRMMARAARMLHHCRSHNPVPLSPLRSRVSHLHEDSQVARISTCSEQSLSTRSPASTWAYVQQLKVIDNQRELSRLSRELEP
# Procedure, shortened: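 Nucleotide exchange uses 100 nM EPAC1, 250 nM RAP1B-BODIPY-GDP and 50 uM GDP, with compounds in a concentration-titration series. After 5 min at room temperature, fluorescence (480 nm ex/540 nm em) is read every 5 min for 30 min. Data are normalized to control ATA and DMSO.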
# [15] = Counterscreen qHTS for small molecule stabilizers of the endoplasmic reticulum resident proteome: GLuc-NoTag assay (AID 1508627);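 also: SH-SY5Y cells given compound then 100 nM thapsigargin to empty ER calcium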
# Procedure, shortened: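 SH-SY5Y cells stably expressing constitutively secreted GLuc (no SERCaMP tag) were pre-incubated 5 h, treated with compound for 19 h, then 100 nM thapsigargin for 4 h at 37C; medium GLuc read by coelenterazine luminescence.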
# [16] = Confirmatory qHTS for small molecule stabilizers of the endoplasmic reticulum resident proteome: Secreted ER Calcium Modulated Protein (SERCaMP) assay (AID 1508628);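 also: SH-SY5Y cells given compound 16 h then thapsigargin 100 nM for 4 h; nearly all actives have a fitted effect of over 40% in size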
# Procedure, shortened: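 We seeded SH-SY5Y-GLuc-SERCaMP cells, added compounds (three concentrations in the primary run, eleven up to 76.6 uM in confirmation), incubated 16 h, depleted ER calcium with thapsigargin, and read luciferase 4 h later.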
# [17] = Cell Viability qHTS for small molecule stabilizers of the endoplasmic reticulum resident proteome (AID 1508629); settings: cell viability counter-screen, 100 nM thapsigargin for final 4 h;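 also: potency is read from the fitted curve at half-maximal effect; compound exposure about 46 h in total before the viability read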
# CP291 = test: qHTS profiling for inhibitors of Plasmodium falciparum proliferation (AID 504749); also: potency is read from the fitted curve at half-maximal effect; nearly all actives have a fitted effect of over 60% in size; settings: P. falciparum in erythrocytes, SYBR Green DNA, 72 h; series mostly up to 28.7 µM
# Procedure, shortened: (§1)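 P. falciparum-infected erythrocytes (0.3% parasitemia, 2.5% hematocrit final) were exposed to compounds for 72 h at 37 C in 5% CO2, then lysed with SYBR Green buffer overnight at room temperature; parasite DNA fluorescence was normalized to artemisinin and DMSO controls.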
# GB4 = test: as above; settings: P. falciparum in erythrocytes, SYBR Green DNA, 72 h; series mostly up to 28.7 µM
# Procedure, shortened: as §1
# W2 = test: as above; settings: P. falciparum in erythrocytes, SYBR Green DNA, 72 h; series mostly up to 28.7 µM
# Procedure, shortened: as §1
smiles,measurement,setting,value
CC(C)=CCC/C(C)=C/CC/C(C)=C/CSc1ccccc1C(=O)O,outcome,[1],inactive
same,Potency,[2],inactive
same,Potency,[3],11.2 µM (active)
same,outcome,[4],inactive
same,Potency,[5],31.6 µM (active)
same,Potency,[6],11.2 µM (active)
same,Potency,[7],56.2 µM (active)
same,outcome,[8],inactive
same,outcome,[9],inactive
same,activation,[10],1.12%
same,outcome,[11],inactive
same,outcome,[12],inactive
CCC(=O)O[C@H]1CC[C@H]2[C@@H]3CCc4cc(O)ccc4[C@H]3CC[C@]12C,Potency,[13],27.8 µM (active)
C#C[C@]1(OC(C)=O)CC[C@H]2[C@@H]3CCC4=CC(=O)CC[C@@H]4[C@H]3CC[C@@]21C,Potency,[14],inactive
CS(=O)(=O)CCNCc1nc(-c2ccc3ncnc(Nc4ccc(OCc5cccc(F)c5)c(Cl)c4)c3c2)cs1,Potency,[15],inactive
same,Potency,[16],inactive
same,Potency,[17],15.8 µM (active)
CN1CCN(CCC=C2c3ccccc3Sc3ccc(S(=O)(=O)N(C)C)cc32)CC1,Potency,CP291,15.1 µM (active)
same,Potency,GB4,13.5 µM (active)
same,Potency,W2,6.01 µM (active)
